High-throughput results: PubChem BioAssay, University of Kansas High Throughput Screening Laboratory
Only some compounds are listed: those with a hit (about 3.6% of all), similar ones and a draw of the others.
Pf apPOL block: Pf-apPOL DNA polymerase inhibition; AID 1794808; Recombinant Pf-apPOL, molecular beacon fluorescence, 1.5 h; actives 0.25% (n = 210,000); inhibition, % at 10 µM
mHTT-CaM PPI inh: mHTT-calmodulin interaction abrogation; P42858; AlphaScreen His-mHTT/GST-CaM binding, luminescence; inhibition, % at 15 µM; actives 3.6% (n = 190,000); AID 1671202;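 further: 0% = both proteins with DMSO and 100% = one protein alone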
Target sequence (P42858 whole entry, looked up, stated change not applied): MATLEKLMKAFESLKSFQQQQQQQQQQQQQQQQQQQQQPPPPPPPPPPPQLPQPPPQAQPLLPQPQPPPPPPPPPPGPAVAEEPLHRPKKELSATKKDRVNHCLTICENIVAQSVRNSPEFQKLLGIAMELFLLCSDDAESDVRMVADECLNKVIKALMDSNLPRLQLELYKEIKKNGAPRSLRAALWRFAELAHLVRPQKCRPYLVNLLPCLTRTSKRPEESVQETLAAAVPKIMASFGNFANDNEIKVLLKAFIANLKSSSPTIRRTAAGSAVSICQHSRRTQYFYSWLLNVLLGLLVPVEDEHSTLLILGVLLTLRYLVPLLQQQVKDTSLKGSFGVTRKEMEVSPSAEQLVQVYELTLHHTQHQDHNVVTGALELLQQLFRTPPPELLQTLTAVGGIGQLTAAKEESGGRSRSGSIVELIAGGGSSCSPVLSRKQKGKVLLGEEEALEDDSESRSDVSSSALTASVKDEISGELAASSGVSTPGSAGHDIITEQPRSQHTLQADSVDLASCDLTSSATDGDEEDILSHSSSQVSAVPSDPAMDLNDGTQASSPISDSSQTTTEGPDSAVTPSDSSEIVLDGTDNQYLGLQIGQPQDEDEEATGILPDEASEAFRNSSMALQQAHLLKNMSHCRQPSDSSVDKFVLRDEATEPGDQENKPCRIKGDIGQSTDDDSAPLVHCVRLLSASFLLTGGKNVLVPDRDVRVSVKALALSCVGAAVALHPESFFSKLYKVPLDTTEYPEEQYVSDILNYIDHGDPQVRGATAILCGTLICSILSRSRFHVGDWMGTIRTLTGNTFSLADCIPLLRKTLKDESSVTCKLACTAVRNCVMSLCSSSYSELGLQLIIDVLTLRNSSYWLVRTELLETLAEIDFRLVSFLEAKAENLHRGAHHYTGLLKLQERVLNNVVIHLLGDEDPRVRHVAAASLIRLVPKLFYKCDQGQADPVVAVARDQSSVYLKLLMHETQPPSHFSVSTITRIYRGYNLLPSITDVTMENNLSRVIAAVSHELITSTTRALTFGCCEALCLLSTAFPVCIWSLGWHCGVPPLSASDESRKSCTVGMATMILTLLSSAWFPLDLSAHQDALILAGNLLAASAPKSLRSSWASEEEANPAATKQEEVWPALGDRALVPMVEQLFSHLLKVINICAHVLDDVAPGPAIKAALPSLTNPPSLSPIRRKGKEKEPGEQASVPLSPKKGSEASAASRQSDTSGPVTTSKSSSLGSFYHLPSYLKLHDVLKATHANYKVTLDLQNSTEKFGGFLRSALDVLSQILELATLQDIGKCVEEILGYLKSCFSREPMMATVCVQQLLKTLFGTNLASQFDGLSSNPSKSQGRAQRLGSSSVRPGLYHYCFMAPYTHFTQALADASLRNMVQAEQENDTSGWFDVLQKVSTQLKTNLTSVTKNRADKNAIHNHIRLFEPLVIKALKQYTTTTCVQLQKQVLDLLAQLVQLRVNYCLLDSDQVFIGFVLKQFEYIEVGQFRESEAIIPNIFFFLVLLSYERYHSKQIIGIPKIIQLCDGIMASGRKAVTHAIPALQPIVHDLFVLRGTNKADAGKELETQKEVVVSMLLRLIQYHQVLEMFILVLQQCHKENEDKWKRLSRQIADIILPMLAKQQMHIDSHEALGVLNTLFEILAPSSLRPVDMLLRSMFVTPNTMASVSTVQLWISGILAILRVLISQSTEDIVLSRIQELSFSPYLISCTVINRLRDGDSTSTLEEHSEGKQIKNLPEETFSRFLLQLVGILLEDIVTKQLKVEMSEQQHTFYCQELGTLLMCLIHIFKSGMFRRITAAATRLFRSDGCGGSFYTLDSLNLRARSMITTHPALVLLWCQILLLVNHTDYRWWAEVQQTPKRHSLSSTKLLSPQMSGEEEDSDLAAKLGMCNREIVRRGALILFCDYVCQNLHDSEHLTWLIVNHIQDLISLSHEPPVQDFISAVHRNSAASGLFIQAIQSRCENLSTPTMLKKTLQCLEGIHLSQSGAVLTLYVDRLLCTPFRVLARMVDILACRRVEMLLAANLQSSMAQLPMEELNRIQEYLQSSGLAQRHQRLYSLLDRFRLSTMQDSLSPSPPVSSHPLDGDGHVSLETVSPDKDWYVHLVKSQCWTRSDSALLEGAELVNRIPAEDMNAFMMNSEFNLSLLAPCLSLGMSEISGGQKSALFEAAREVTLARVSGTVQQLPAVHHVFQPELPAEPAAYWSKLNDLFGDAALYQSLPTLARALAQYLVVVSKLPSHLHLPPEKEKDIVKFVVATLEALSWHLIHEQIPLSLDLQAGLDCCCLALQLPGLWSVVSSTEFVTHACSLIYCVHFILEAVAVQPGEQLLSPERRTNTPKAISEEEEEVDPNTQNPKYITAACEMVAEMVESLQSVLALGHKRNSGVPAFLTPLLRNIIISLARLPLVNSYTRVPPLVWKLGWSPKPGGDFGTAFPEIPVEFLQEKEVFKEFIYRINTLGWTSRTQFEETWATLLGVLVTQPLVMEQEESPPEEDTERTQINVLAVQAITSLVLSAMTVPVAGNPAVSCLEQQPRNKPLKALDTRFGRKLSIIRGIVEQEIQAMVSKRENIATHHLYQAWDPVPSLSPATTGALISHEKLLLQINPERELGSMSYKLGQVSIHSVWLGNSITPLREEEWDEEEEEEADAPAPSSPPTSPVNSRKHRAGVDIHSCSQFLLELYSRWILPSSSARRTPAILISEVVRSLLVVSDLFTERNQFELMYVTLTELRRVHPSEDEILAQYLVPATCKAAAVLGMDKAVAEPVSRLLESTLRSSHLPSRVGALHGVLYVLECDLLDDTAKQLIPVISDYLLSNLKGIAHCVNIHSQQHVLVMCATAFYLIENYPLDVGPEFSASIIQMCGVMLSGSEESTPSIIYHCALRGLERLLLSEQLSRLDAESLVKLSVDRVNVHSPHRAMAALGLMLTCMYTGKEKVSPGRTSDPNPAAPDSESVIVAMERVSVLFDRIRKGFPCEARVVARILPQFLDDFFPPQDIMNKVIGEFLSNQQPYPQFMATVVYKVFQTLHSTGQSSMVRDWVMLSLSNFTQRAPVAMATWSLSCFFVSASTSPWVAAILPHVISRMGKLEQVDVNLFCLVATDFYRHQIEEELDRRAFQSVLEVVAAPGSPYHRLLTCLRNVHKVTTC
* marks the source's active call; other numbers are inactive results. No stated cut-off is given here; in the data, active means inhibition above about 50%; inactive means the rest.

What do the screens show for `COc1ccc(-c2noc(C3CCCN3C(=O)c3ccoc3)n2)cc1` (stereo not drawn)?
Pf apPOL block: 5.4; mHTT-CaM PPI inh: -2.2

How did CCS(=O)(=O)N1CCN(c2nc(C)nc(C)c2Cc2ccc(Cl)cc2)CC1 do in these assays?
Pf apPOL block: 0.9; mHTT-CaM PPI inh: 53.2*

Results for CCN1CCn2cc(C(=O)NCc3ccc(C(F)(F)F)cc3)nc2C1 ?
Pf apPOL block: -13.0; mHTT-CaM PPI inh: 97.1*

Results for COc1ccc(Br)cc1CNC(=O)CN1N=C(c2ccc(Cl)cc2)CCC1=O ?
Pf apPOL block: -13.8; mHTT-CaM PPI inh: 52.0*

What do the screens show for `Fc1cc(F)c(C2SCCN2C(=S)NCCc2ccccc2)c(F)c1` (stereo not drawn)?
mHTT-CaM PPI inh: 59.0*

What do the screens show for `Cc1ccc(N2NC(=O)/C(=C\c3ccc(Cl)c([N+](=O)[O-])c3)C2=O)cc1C`?
Pf apPOL block: -3.2; mHTT-CaM PPI inh: 96.0*

Results for O=[N+]([O-])c1cc2c(cc1CN1CCN(c3ccc(F)cc3)CC1)OCO2 ?
Pf apPOL block: 0.5; mHTT-CaM PPI inh: 30.3

How did CCOC(=O)c1noc(C)c1-c1csc(CS(=O)(=O)Cc2cccc(C(F)(F)F)c2)n1 do in these assays?
Pf apPOL block: 4.8

Results for O=C(Nc1ccccc1-c1nc2ccccc2[nH]1)c1coc2ccccc2c1=O ?
Pf apPOL block: 5.1; mHTT-CaM PPI inh: 33.8

How did O=C(Cc1ccc(Cl)cc1)Nc1nnc(C2CC(=O)N(c3ccc(F)cc3)C2)o1 (stereo not drawn) do in these assays?
Pf apPOL block: -4.0; mHTT-CaM PPI inh: 71.2*

How did COCC(=O)N1CCCn2nc(-c3ccc(C)cc3)cc2C1 do in these assays?
Pf apPOL block: -5.4; mHTT-CaM PPI inh: -5.3

Results for Cc1ccc(NC(=O)CS(=O)(=O)c2cn(Cc3cccc(F)c3)c3ccccc23)cc1 ?
Pf apPOL block: 1.8; mHTT-CaM PPI inh: 10.0

Results for COc1ccc(NC(=O)CSCc2ccccc2C)cc1Cl ?
Pf apPOL block: -17.2; mHTT-CaM PPI inh: -8.7

How did CCc1[nH]c2ccccc2c1C do in these assays?
Pf apPOL block: -10.7; mHTT-CaM PPI inh: 50.5*

How did CC1=NOC(=O)/C1=C/c1ccc(-c2ccccc2)o1 do in these assays?
Pf apPOL block: 2.6; mHTT-CaM PPI inh: 27.0

How did Cc1nccn1CC(=O)N1CCCC2(C1)Nc1ccccc1NC2=NC(C)(C)C (stereo not drawn) do in these assays?
Pf apPOL block: 25.4; mHTT-CaM PPI inh: 25.9

How did O=C(Nc1ccccc1Cl)N1CCC2(CC1)Nc1cc(F)ccc1-n1cccc12 do in these assays?
Pf apPOL block: -1.4; mHTT-CaM PPI inh: 34.5

How did Cc1cc(C)n2nc(SCC(=O)Nc3cccc(Cl)c3C)nc2n1 do in these assays?
Pf apPOL block: -6.8; mHTT-CaM PPI inh: 7.0

How did Cc1nc(-c2nnc(NC(=O)c3cc(Cl)cc(Cl)c3)o2)cs1 do in these assays?
Pf apPOL block: 8.9; mHTT-CaM PPI inh: 30.8

What do the screens show for `Cc1cc(N2CCN(C)CC2)nc2ccc(NC(=O)/C=C/c3cccc(Cl)c3)cc12`?
Pf apPOL block: -7.9; mHTT-CaM PPI inh: 94.0*

Results for Nc1nc(C2COc3ccccc3O2)ncc1S(=O)(=O)c1ccccc1 (stereo not drawn) ?
Pf apPOL block: 2.9

How did COc1ccccc1C1CC(c2ccc(C)cc2C)=NN1C(=O)CN1CCOCC1 (stereo not drawn) do in these assays?
Pf apPOL block: -3.9; mHTT-CaM PPI inh: 63.1*

How did CC(=O)Nc1ccc(C(=O)NCc2ccc(F)c(Cl)c2)c(N2CCCCC2)c1 do in these assays?
Pf apPOL block: 1.2; mHTT-CaM PPI inh: 98.7*

How did COc1ccc(OCC(=O)N2CCC3(CC2)Nc2cccnc2NC3=NC(C)(C)C)cc1 do in these assays?
Pf apPOL block: -1.1; mHTT-CaM PPI inh: 16.3

What do the screens show for `CC1(C)C(C=C(Cl)Cl)C1C(=O)Nc1ccccc1Cl` (stereo not drawn)?
Pf apPOL block: 1.0; mHTT-CaM PPI inh: -1.0

What do the screens show for `O=C1C(NS(=O)(=O)c2ccccc2)=CC(=NS(=O)(=O)c2ccc(F)cc2)c2ccccc21`?
Pf apPOL block: -4.9; mHTT-CaM PPI inh: 5.0

Results for COc1ccc2c(c1)N1CCN(c3ccc(C)cc3)CC1C(C(=O)NC1CC1)C2 (stereo not drawn) ?
Pf apPOL block: 1.6; mHTT-CaM PPI inh: 65.4*

How did CN(C)C(=O)c1cc2c(s1)CCC(C(=O)N1CCCC1)C2 (stereo not drawn) do in these assays?
Pf apPOL block: 0.0; mHTT-CaM PPI inh: -3.8

Results for O=C(CN1C(=O)/C(=C/c2ccc(C(F)(F)F)cc2)Sc2ccccc21)NCCN1CCCC1 ?
Pf apPOL block: 2.6; mHTT-CaM PPI inh: 84.0*

How did CCCCCCN1C[C@@H](n2cc(-c3ccc(F)cc3)nn2)[C@H](O)C[C@@H]1c1ccc(OC)cc1 do in these assays?
Pf apPOL block: -7.1; mHTT-CaM PPI inh: 3.7

What do the screens show for `O=C(Cc1ccc(-n2c(=O)[nH]c3ccsc3c2=O)cc1)NC1CCCc2ccccc21` (stereo not drawn)?
Pf apPOL block: -0.4; mHTT-CaM PPI inh: 3.0

How did Cc1cccc(NC(=O)CSc2nc3c(c(=O)n2Cc2ccccc2)SC(C)C3)c1 (stereo not drawn) do in these assays?
Pf apPOL block: -1.7; mHTT-CaM PPI inh: 13.0

What do the screens show for `CCOc1ccc2ccccc2c1C(=O)NCCn1cnc(-c2ccccc2)cc1=O`?
Pf apPOL block: -1.2; mHTT-CaM PPI inh: 5.2
